SENP8 block-1 – blocks human SENP8 cleavage of Nedd8 substrate. Q96LD8. recombinant SENP8, Nedd8 substrate fluorescence. inhibition, % at 20 µM. 360,000 tested, 0.64% active. AID 602440; in the data active = inhibition mostly above about 40%, no sharp cut-off; inactive = mostly below about 27%
SENP6 block – blocks the human protease SENP6. Recombinant SENP6 catalytic domain, aminoluciferin luminescence. inhibition, % at 10 µM. Q9GZR1. 330,000 tested, 1.8% active;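 active = inhibition above about 50% at the single tested dose, limit read from the data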
Target sequence (Q9GZR1 628-1112 limits assumed): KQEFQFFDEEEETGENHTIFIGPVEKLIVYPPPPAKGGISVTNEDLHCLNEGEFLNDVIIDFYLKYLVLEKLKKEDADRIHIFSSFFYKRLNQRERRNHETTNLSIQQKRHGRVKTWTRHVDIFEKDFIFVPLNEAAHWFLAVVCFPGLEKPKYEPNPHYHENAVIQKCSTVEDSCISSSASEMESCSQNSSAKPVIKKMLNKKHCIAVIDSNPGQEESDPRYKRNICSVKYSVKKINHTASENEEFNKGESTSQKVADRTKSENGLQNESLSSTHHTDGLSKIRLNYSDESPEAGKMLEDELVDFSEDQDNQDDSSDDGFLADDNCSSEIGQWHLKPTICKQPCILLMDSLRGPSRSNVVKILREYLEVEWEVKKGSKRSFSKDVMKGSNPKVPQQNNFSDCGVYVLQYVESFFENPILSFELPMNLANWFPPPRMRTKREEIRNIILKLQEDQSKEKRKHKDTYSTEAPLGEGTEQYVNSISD
Platelet DG rel – modulates dense granule release in human platelets | inhibition, %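 (compounds screened at 7.5 µM in platelet-rich plasma)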 | human platelet-rich plasma, SFLLRN dense granule ATP release, luminescence | 300,000 tested, 0.22% active;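 active = mean replicate score, as percent of positive control, at or above 50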
SENP7 block – inhibitors of human SENP7 protease | Q9BQF6 | recombinant SENP7, Z-RLRGG-aminoluciferin luminescence, 40 min | inhibition, % at 5 µM | 330,000 tested, 1.5% active | AID 434973;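 active = inhibition above about 50% at the single test dose, limit read from the data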
SENP8 block-2 – inhibitors of human SENP8 protease; inhibition, % at 10 µM; purified SENP8, Z-RLRGG-aminoluciferin cleavage, luminescence; Q96LD8; 330,000 tested, 1.2% active; in the data active = inhibition above about 50%
SENP8 confirm – confirmation of human SENP8 protease inhibitors | shares compounds with SENP7 block | Recombinant SENP8, Z-RLRGG-aminoluciferin luminescence, 60 min | inhibition, % at 12.5 µM | 6,200 tested, 40% active;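 active = mean inhibition across replicates above about 50%, limit read from the data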
SENP6 conf – confirmation of human SENP6 protease inhibitors. shares compounds with SENP7 block. recombinant SENP6, Z-RLRGG-aminoluciferin luminescence. inhibition, % at 12.5 µM. 6,200 tested, 58% active. AID 488915
SENP7 confirm – human SENP7 inhibition, confirmed; shares compounds with SENP7 block; recombinant SENP7, Z-RLRGG-aminoluciferin luminescence, 40 min; inhibition, % at 12.5 µM; 6,200 tested, 69% active
Casp3 SENP sel – inhibits human caspase-3 in SENP selectivity test; shares compounds with SENP7 block; purified caspase-3, Z-DEVD-aminoluciferin luminescence, 60 min; inhibition, % at 12.5 µM; 6,200 tested, 60% active; AID 488918;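 active = mean inhibition above about 50%, limit read from the data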
Target sequence (P42574 28-227 limits assumed): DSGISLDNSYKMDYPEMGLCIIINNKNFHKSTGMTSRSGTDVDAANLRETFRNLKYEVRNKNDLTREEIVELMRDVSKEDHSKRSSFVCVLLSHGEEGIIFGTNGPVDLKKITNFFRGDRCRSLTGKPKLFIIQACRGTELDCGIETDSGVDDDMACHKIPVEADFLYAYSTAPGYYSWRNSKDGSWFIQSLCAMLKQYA
SENP luc ctr – counter-screen for SENP inhibitors: luminescence interference; Pre-incubated SENP8/Z-RLRGG-aminoluciferin, luciferase luminescence interference; AID 488919; 6,200 tested, 39% active; shares compounds with SENP7 block; inhibition, % at 12.5 µM;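 active = mean inhibition above about 50% when retested at one dose, limit read from the data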
Of the large screens only hits and unclear results are named; the others gave an inactive call (follow-up assays come after a bar, where shown). Most compounds without a hit are left out; they make up all but 2.4% or so of the library.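 Rule for the calls, unless noted: active = mean inhibition above about 50% in the one-dose retest (limit read from the data); inactive = the rest.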

O=C(N/N=C(\c1ccccc1)c1cccnc1)c1cc(O)ccc1O	none (no result: SENP8 block-1)
CSc1cccc(NC(=O)/C=C/c2ccco2)c1	none
O=C(CSC(=S)N1CCCCC1)c1ccccc1	SENP6 block 74, SENP7 block 74, SENP8 block-2 63 | SENP8 confirm inactive | SENP6 conf 63 | SENP7 confirm 90 | Casp3 SENP sel 73 | SENP luc ctr 67
Cc1ccc(N=Nc2c(N)n(-c3ccccc3)[nH]c2=O)cc1	SENP6 block 76, SENP7 block 82, SENP8 block-2 54 | SENP8 confirm inactive | SENP6 conf inactive | SENP7 confirm inactive | Casp3 SENP sel inactive | SENP luc ctr inactive
CCc1cccc(NC(=O)COC(=O)c2c(C)nn(-c3ccccc3)c2C)c1	none (no result: SENP6 block, Platelet DG rel, SENP7 block, SENP8 block-2)
Cc1cccc(C(=O)Nc2sc3c(c2C(=O)O)CCCC3)c1	SENP6 block 93, SENP7 block 70, SENP8 block-2 93 | SENP8 confirm 97 | SENP6 conf 98 | SENP7 confirm 102 | Casp3 SENP sel 95 | SENP luc ctr 79
CCOC(=O)N1CCC(N2Cc3cccc(C(=O)Nc4ccc(N(CC)CC)cc4C)c3C2=O)CC1	none
COc1ccc(NC(=O)c2cccs2)cc1	SENP6 block 60 | SENP8 confirm inactive | SENP6 conf inactive | SENP7 confirm 74 | Casp3 SENP sel 79 | SENP luc ctr 62
O=C(c1cccs1)N1CCc2ccccc21	SENP6 block 59.9, SENP7 block 61.3 | SENP8 confirm inactive | SENP6 conf inactive | SENP7 confirm 80.4 | Casp3 SENP sel 75.6 | SENP luc ctr 59.1
Cc1cc2sc3ccc(C#CC4(O)CCCCC4)cc3c(=O)c2cc1C	SENP6 block 97, SENP7 block 99, SENP8 block-2 94 | SENP8 confirm inactive | SENP6 conf inactive | SENP7 confirm inactive | Casp3 SENP sel 73 | SENP luc ctr inactive
O=C(c1cc(-c2ccc(Cl)cc2)on1)N1CCOCC1	none
Cc1nc(Nc2nc3ccccc3o2)nc(C)c1C(=O)Nc1ccc(F)cc1	none
CCn1c(O)c(N=Nc2ccc3ccccc3n2)c2ccccc21	SENP6 block 95, SENP7 block 97, SENP8 block-2 94 | SENP8 confirm inactive | SENP6 conf inactive | SENP7 confirm 98 | Casp3 SENP sel inactive | SENP luc ctr inactive
Cc1nc(-c2noc(-c3ccccc3Cl)n2)c(C(F)(F)F)o1	SENP6 block 78, SENP7 block 65, SENP8 block-2 70 | SENP8 confirm inactive | SENP6 conf 57 | SENP7 confirm 78 | Casp3 SENP sel 70 | SENP luc ctr inactive
COc1ccc(-c2cn3c4c(sc3n2)CCCC4)cc1	SENP6 block 57, SENP7 block 53 | SENP8 confirm 69 | SENP6 conf 68 | SENP7 confirm 89 | Casp3 SENP sel 54 | SENP luc ctr inactive
CCC(C)Nc1nc(N)c([N+](=O)[O-])c(Nc2ccccc2OC)n1 (centres undefined)	none
Cc1cn(C2CCCO2)c(=O)nc1N (centres undefined)	none (no result: SENP6 block, Platelet DG rel, SENP7 block, SENP8 block-2)
COc1cc(/C=N/N=C(\N)c2nonc2N)ccc1O	SENP6 block 93.4, Platelet DG rel inconclusive, SENP7 block 93.8, SENP8 block-2 88.8 | SENP8 confirm 92.7 | SENP6 conf 92.1 | SENP7 confirm 99.0 | Casp3 SENP sel 94.4 | SENP luc ctr 92.2
O=C1C(=Cc2cccn2-c2ccccc2)C(=O)c2ccccc21	none (no result: SENP6 block, SENP7 block, SENP8 block-2)
Cc1ccsc1C(=O)NNC(=S)NCC(C)C	none
O=[N+]([O-])c1ccc2cn(-c3ccccc3)nc2c1	SENP7 block 81.2, SENP8 block-2 60.5 | SENP8 confirm inactive | SENP6 conf 69.6 | SENP7 confirm 91.7 | Casp3 SENP sel 69.1 | SENP luc ctr inactive
Cc1cc(Br)ccc1NC(=O)C1C2CCC(O2)C1C(=O)O (centres undefined)	none
Cc1ccc(NC(=O)CSc2nnc(Cc3csc(C)n3)o2)c(C)c1	none
Cc1ccc(O)c(C(=O)c2cnn(-c3ccccc3)c2)c1	SENP6 block 52.8 | SENP8 confirm inactive | SENP6 conf inactive | SENP7 confirm inactive | Casp3 SENP sel inactive | SENP luc ctr inactive
NC(=O)CSc1nnc(CSc2ncccn2)n1-c1ccccc1	none
NC(=S)N/N=C/c1coc2ccc(O)cc2c1=O	none
COc1cccc(NC(=O)c2ncc(Cl)c(Cl)c2Cl)c1	SENP6 block 69.5, SENP7 block 90.3, SENP8 block-2 86.9 | SENP8 confirm inactive | SENP6 conf 88.9 | SENP7 confirm 100.6 | Casp3 SENP sel 91.4 | SENP luc ctr inactive
Cc1cc(C)cc(NC(=O)Nc2ccc3ccccc3n2)c1	none
Cc1cc(-c2nc3cccnc3s2)ccc1NS(=O)(=O)c1cccs1	SENP6 block 95, SENP7 block 74, SENP8 block-2 91 | SENP8 confirm 89 | SENP6 conf 92 | SENP7 confirm 98 | Casp3 SENP sel 86 | SENP luc ctr 55
CCN(CC)c1ccc(N=Nc2nn(C)c(C)c2[N+](=O)[O-])cc1	SENP6 block 77.5, SENP7 block 63.5, SENP8 block-2 54.4 | SENP8 confirm inactive | SENP6 conf inactive | SENP7 confirm inactive | Casp3 SENP sel inactive | SENP luc ctr inactive
O=S(=O)(/C=C/c1ccccc1)N1CCOCC1	none
O=C(COCc1cc(-c2ccc3c(c2)OCO3)on1)Nc1cccnc1	none
Cc1ccc(/C=C/C2=NN(Cc3ccccc3)C(=O)CC2)cc1	none
COCC(C)NC(=O)c1nn(Cc2ccccc2)c(=O)c2ccccc12 (centres undefined)	SENP6 block 61 | SENP8 confirm inactive | SENP6 conf inactive | SENP7 confirm inactive | Casp3 SENP sel inactive | SENP luc ctr inactive
Cc1cc(/C=C2\SC(=S)N(C)C2=O)c(C)n1-c1ccc(O)cc1	SENP6 block 79, SENP8 block-2 58 | SENP8 confirm inactive | SENP6 conf 84 | SENP7 confirm 92 | SENP luc ctr inactive
O=C(Nc1nc2ccc(F)cc2s1)c1ccc([N+](=O)[O-])o1	none (no result: SENP6 block, Platelet DG rel, SENP7 block, SENP8 block-2)
CCOC(=O)c1cnc(Nc2nc3ccccc3o2)nc1C	SENP6 block 84, SENP7 block 95, SENP8 block-2 80 | SENP8 confirm 74 | SENP6 conf 75 | SENP7 confirm 99 | Casp3 SENP sel 93 | SENP luc ctr inactive
COc1ccc(C(=O)Nc2nnc(SCC(=O)NCc3ccco3)s2)c(OC)c1	SENP6 block 57, SENP7 block 52 | SENP8 confirm inactive | SENP6 conf inactive | SENP7 confirm 68 | Casp3 SENP sel 59 | SENP luc ctr inactive
